Screens deposited in PubChem BioAssay by several laboratories.
MT1-MMP txn act: MT1-MMP promoter reporter activation – cell-based, luciferase luminescence, primary screen. HT1080 MT1-MMP promoter luciferase reporter, overnight; active compounds read high. activation factor at 10 µM. 86,000 tested, 0.16% active. AID 750, 2007;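 active = activation factor of at least 2 for MT1-MMP transcription at 10 µM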
GALR2 blocker: GALR2 antagonists in receptor-expressing cells, primary screen | Galanin receptor type 2 (Homo sapiens), O43603 | antagonist mode | inhibition, % at 4 µM | 140,000 tested, 0.39% active | AID 828, 2007; in the data active = inhibition above about 27%;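 also: cells stimulated with galanin 1-16 at roughly its EC80; 0% = agonist challenge control and 100% = basal control without agonist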
Smad3 inh: Smad3/FoxH1 peptide binding inhibitors, primary screen, biochemical, TR-FRET; Mothers against decapentaplegic homolog 3 (Homo sapiens), P84022; TR-FRET Smad3/Dy647-FoxH1 peptide binding, europium anti-His; inhibition, % at 25 µM; 88,000 tested, 0.29% active; AID 630, 2007;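 active = compounds that reduce the energy-transfer binding signal between the protein and its labelled peptide by more than half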;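 also: 0% = Smad3 plus labelled peptide maximal FRET and 100% = peptide-only background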
Target sequence (P84022 whole entry, looked up): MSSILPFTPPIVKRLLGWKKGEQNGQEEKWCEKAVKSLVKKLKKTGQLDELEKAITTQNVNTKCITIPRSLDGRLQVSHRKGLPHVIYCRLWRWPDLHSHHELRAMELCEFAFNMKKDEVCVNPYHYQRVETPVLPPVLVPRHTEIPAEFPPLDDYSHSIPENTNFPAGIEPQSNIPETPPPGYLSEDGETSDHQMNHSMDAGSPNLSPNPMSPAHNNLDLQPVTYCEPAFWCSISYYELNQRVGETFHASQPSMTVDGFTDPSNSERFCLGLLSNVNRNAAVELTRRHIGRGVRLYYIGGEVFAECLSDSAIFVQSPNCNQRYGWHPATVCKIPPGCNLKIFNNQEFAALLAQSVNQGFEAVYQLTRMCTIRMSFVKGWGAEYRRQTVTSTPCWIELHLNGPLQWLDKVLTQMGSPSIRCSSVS
S1P2 ag: S1P2 receptor agonists, primary screen, cell-based | Sphingosine 1-phosphate receptor 2 (Homo sapiens), O95136 | S1P2-expressing cell line, agonist reporter read-out | activation, % at 4.5 µM | 97,000 tested, 0.46% active; in the data active = activation above about 16%;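 also: 0% = vehicle low control and 100% = maximal reference agonist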
S1P2 antag: human S1P2 receptor antagonists, primary screen, cell-based; Sphingosine 1-phosphate receptor 2 (Homo sapiens), O95136; cell-based S1P2 antagonist assay, inhibition at 5 uM; inhibition, % at 5 µM; 97,000 tested, 0.21% active; in the data active = inhibition above about 45%;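 also: CRE beta-lactamase reporter cells expressing human S1P2 stimulated with S1P; 0% = agonist at EC80 alone and 100% = agonist plus reference antagonist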
GALR2 ag: GALR2 receptor agonists, primary screen, cell-based | Galanin receptor type 2 (Homo sapiens), O43603 | GALR2-expressing cells, agonist activation read-out | activation, % (concentration not given with the values) | 140,000 tested, 0.48% active | AID 803, 2007; in the data active = activation above about 5%, passing the limit was not always enough;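 also: 0% = vehicle buffer wells and 100% = reference agonist at full effect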
GALR2 agon conf: GALR2 agonists, retest of hits, confirmation, cell-based; GALR2-expressing cells, agonist activation; shares compounds with GALR2 ag; activation, % at 5.6 µM; 460 tested, 10% active; in the data active = activation above about 8.4%;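 also: 0% = buffer-only vehicle wells and 100% = full reference agonist response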
BLA activ ctr: activators of NFAT-driven beta-lactamase reporter, confirmation, counter-screen for GALR2 agonist project, CHO NFAT-bla cells, FRET readout; activation, % at 5.6 µM; beta-lactamase FRET activation; 460 tested, 10% active; AID 865, 2007; shares compounds with GALR2 ag;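 active = activation above the screen-wide mean activation plus 3 SD, cut at about 8% in these data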;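 also: 0% = DMSO with PBS wells and 100% = thapsigargin positive control wells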
* = called active by the depositor; . = no result shown. Most compounds without a hit are left out; they make up all but 1.4% or so of the library.

SMILES	MT1-MMP txn act	GALR2 blocker	Smad3 inh	S1P2 ag	S1P2 antag	GALR2 ag	GALR2 agon conf	BLA activ ctr
O=C(O)c1c(Cl)c(Cl)c(Cl)c(Cl)c1C(=O)Nc1ccc2cn[nH]c2c1	.	.	-3.0	.	.	.	.	.
N=c1c(S(=O)(=O)c2ccccc2)cc2c(=O)n3ccccc3nc2n1CC1CCCO1 (centres undefined)	1.2	0.0	3.6	9.8	-24.5	9.1	1.8	3.1
O=C(CCn1c(=O)c2ccccc2n(CC(=O)NCCC2=CCCCC2)c1=O)NCc1ccco1	1.3	15.0	-13.9	-8.5	15.5	85.7*	-0.7	-4.2
COc1ccc(NCc2nnc(SCC(=O)c3ccc(OC)cc3)o2)cc1	1.3	-1.3	-2.2	-2.4	-4.5	-2.8	.	.
CCNC(=S)N(Cc1ccc2c(c1)OCO2)C1CC(=O)N(c2ccc(F)cc2)C1=O (centres undefined)	.	1.0	.	-6.8	-1.9	10.6	-0.5	-2.1
O=C(COc1ccc(Cl)cc1)NNC(=O)C(=O)N1CCCCC1	.	0.0	.	-1.9	-11.4	29.1*	-0.5	-0.3
Nc1c(C(=O)NCc2ccco2)c2nc3ccccc3nc2n1CCc1ccc(F)cc1	1.1	-13.5	8.0	13.1	-34.0	24.1*	10.0*	18.3*
C=CCn1c(NS(=O)(=O)c2ccccc2)c(S(=O)(=O)c2ccc(C)cc2)c2nc3ccccc3nc21	.	-6.9	.	.	.	2.6	.	.
CC(=O)Nc1ccc(Nc2ncnc3c2cnn3-c2ccc(C)cc2C)cc1	1.1	-5.2	-7.3	-7.5	-1.1	76.1*	-0.9	-2.4
O=C1c2ccccc2-c2c1cccc2C(=O)N1CCOCC1	1.3	-8.7	-0.4	1.3	-19.3	-1.7	.	.
C=CCNc1oc(/C=C/c2ccccc2)nc1C#N	.	1.8	.	16.6*	-22.4	12.2*	.	.
O=C1Nc2ccccc2C12OCC(COc1ccc(Cl)cc1)O2 (centres undefined)	1.1	-6.1	6.6	0.1	-27.7	-1.6	.	.
CCc1nnc(NC(=O)C(C)C)s1	1.2	-12.3	6.4	-3.4	-32.5	0.1	.	.
COC(=O)Cn1c(=NC(=O)c2nc3ccccc3s2)sc2cc(S(C)(=O)=O)ccc21	.	-16.4	.	.	.	38.8*	-0.2	1.7
CC(C)(C)c1c2c(c(C(C)(C)C)c3c1OCN(Cc1ccccc1)C3)OCN(Cc1ccccc1)C2	.	.	42.4	.	.	.	.	.
CCCCn1c(NC(=O)c2ccccc2)c(C#N)c2nc3ccccc3nc21	0.9	1.6	.	11.6	-0.5	16.2*	6.2	14.0*
Cc1ccc(N=C2NC(=O)CS2)c(C)c1	1	-0.2	2.5	-1.8	18.7	-0.1	.	.
CC(C)Cn1c(N)c(C(=O)NCC2CCCO2)c2nc3ccccc3nc21 (centres undefined)	1	-0.1	7.0	13.9	-31.5	12.0*	1.8	3.2
CC(C)c1ccc(/C=C2/C=C(c3ccc4ccccc4c3)OC2=O)cc1	.	.	-8.6	.	.	.	.	.
Cc1cccc(NC(=O)/C(C#N)=C/c2cn(CC(=O)NCc3ccco3)c3ccccc23)c1	.	-1.9	.	.	.	30.6*	13.6*	13.4*
O=C(NCCO)c1ccc2c(c1)S(=O)(=O)c1ccccc1C2=O	1	-4.6	-6.9	-3.1	1.2	0.1	.	.
N#Cc1cc2c(=O)n3ccccc3nc2n(CCCN2CCOCC2)c1=O	1.1	1.6	-8.3	.	.	8.6*	2.6	8.2*
CCOc1ccc(NC(=S)NC(=O)c2c(Cl)c(C)nn2C)c([N+](=O)[O-])c1	.	3.1	.	.	.	8.6*	1.3	2.1
Nc1ccc(S(=O)(=O)NCCS(=O)(=O)O)cc1	.	.	1.6	.	.	.	.	.
O=C(CN1CCCCC1)Nc1cccc(Cl)c1Cl	1.1	-6.6	-4.1	-0.9	-24.5	2.1	.	.
SMILES	MT1-MMP txn act	GALR2 blocker	Smad3 inh	S1P2 ag	S1P2 antag	GALR2 ag	GALR2 agon conf	BLA activ ctr
Cc1nn(C)c(C)c1CN(C)S(=O)(=O)c1ccc(F)cc1	1.2	2.5	4.6	-6.0	7.1	-1.3	.	.
CC(C)(CCc1nc2ccccc2[nH]1)C(=O)O	.	.	-5.6	.	.	.	.	.
CCC(C)NC(=O)c1ccccc1NC(=O)Nc1ccccc1 (centres undefined)	1.2	13.1	5.4	-8.0	8.2	-1.2	.	.
CCOC(=O)/C=c1\s/c(=C\c2ccc(C)cc2)c(=O)n1CC(=O)NCc1ccco1	.	2.8	.	.	.	8.2*	2.7	0.1
COc1ccc(C(=O)c2sc3nc(-c4ccc(OC)cc4)ccc3c2N)cc1	.	6.4	.	.	.	-1.4	.	.
O=C(O)c1cccc(C[C@H](Br)C(=O)O)c1	.	.	12.2	.	.	.	.	.
COc1ccc(/C=N/NC(=O)C[n+]2ccccc2)c(OC)c1OC	.	7.3	.	.	.	-1.4	.	.
CCOc1ccc(C2NC(=O)C(C#N)=C(S)N2c2ccc(OC)cc2)cc1OC (centres undefined)	1.2	2.4	-6.9	-6.4	16.4	-1.1	.	.
O=C(O)C[C@H](S)C(=O)O	.	.	3.6	.	.	.	.	.
Cc1c(C(=O)NCc2ccccc2)oc2ccc(S(=O)(=O)N3CCCC3)cc12	1.1	19.2	8.6	-3.6	26.3	0.2	.	.
Cc1ccc(-c2c3c(=O)n(C)c(=O)n(C)c3cn2Cc2ccccc2)cc1	1.1	-8.6	-17.2	-5.0	-12.0	71.0*	-0.2	0.4
COc1ccccc1OCCn1cc(/C=C(\C#N)C(=O)NCc2ccco2)c2ccccc21	.	4.4	.	.	.	-0.9	.	.
COc1cccc2c1C(=O)c1c(O)c3c(c(O)c1C2=O)C[C@](O)(C(=O)CO)C[C@@H]3O[C@@H]1C[C@H](N)[C@@H](O)[C@H](C)O1	.	.	8.5	.	.	.	.	.
Cc1ccc(-c2csc3ncnc(SCC(=O)Nc4nnc(C)s4)c23)cc1	.	-1.9	.	-4.9	2.9	-2.1	.	.
CCOC(=O)c1c(C)n(C)c2ccc(OCC(O)CN3C(=O)c4ccccc4S3(=O)=O)cc12 (centres undefined)	1.1	-8.2	.	13.1	-30.6	9.2	0.6	1.0
CCN(CC)S(=O)(=O)c1ccc(C)c(NC(=O)COc2ccc(Cl)cc2Br)c1	.	-7.4	.	.	.	10.2*	7.8	4.9
S=c1[nH]nc(-c2cc3c(s2)-c2ccccc2CC3)o1	.	1.9	.	8.6	13.6	9.9	2.2	5.2
CN1CCc2c(sc3c2C(=O)NC(c2ccco2)N3)C1 (centres undefined)	1.1	-11.2	-2.3	0.8	1.6	1.6	.	.
CC(C)CNc1nc2ncnc(N)c2[nH]1	.	.	15.9	.	.	.	.	.
CCOC(=O)C1=C(C)N(CCCCCC(=O)O)C(=O)NC1c1ccccc1OS(=O)(=O)c1ccccc1[N+](=O)[O-] (centres undefined)	1.3	.	.	.	.	.	.	.
COc1cc(C2NC(=O)C(C#N)=C(S)N2c2ccc(C)cc2)ccc1OC(C)C (centres undefined)	0.8	-7.8	4.8	-3.1	-6.1	90.8*	-0.7	-1.8
CCn1cc(C(=O)NCc2ccc(C)o2)c2cc(OC)c(OC)cc2c1=O	0.9	-9.1	-1.6	17.4*	-21.7	-0.1	.	.
O=C(O)C[C@H](NC(=O)CP(=O)(O)O)C(=O)O.[NH-][C@@H]1CCCC[C@H]1[NH-].[Pt]	.	.	40.7	.	.	.	.	.
C[C@@H]1CC[C@H]2[C@H](C)[C@@H]3[C@@H](C[C@H]4[C@H]5CC=C6C[C@@H](O)CC[C@]6(C)[C@@H]5C[C@@H](O)[C@]34C)N2C1	.	.	-2.3	.	.	.	.	.
CC1=C(C)CC(C(=O)NNC(=O)c2ccccc2)C(C(=O)O)C1 (centres undefined)	.	10.2	.	-6.1	7.7	-2.3	.	.
CCOC(=O)c1cc2nc(Nc3ccc(OC)cc3)sc2s1	1.5	3.3	-3.8	7.0	-6.8	10.8	3.1	6.1
